TR SRC2 fluor cs – alters Texas Red total fluorescence, flagging assay interference; TRb/SRC2 Texas Red total fluorescence interference; Potency, µM (highest dose often 106 µM), for inactives: at the top dose fluorescence change, negative = quenching; hit rate 0.29% among 280,000; AID 1479; active = well fitted curve in either direction with a large enough effect; inconclusive = small, poorly fitted or top-dose-only effect
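Human TRb ligand-binding domain at 0.6 uM with 20 nM Texas Red SRC2 peptide in Tris buffer containing 1 uM T3 and 5% DMSO, incubated with compound 5 h at ambient temperature. Total fluorescence (555/632 nm) calculated as parallel + 2 × perpendicular.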
Tau ThT inhib – blocks human tau fibril formation measured by thioflavin T | hit rate 2.1% among 270,000 | recombinant tau K18 P301L, heparin-induced fibrillization, ThT fluorescence | Potency, µM (doses to about 57.4 µM), without a hit: top-dose activity, negative = inhibition, usual class: inhibitors | P10636; also: nearly all actives have a fitted effect of over 55% in size
Target sequence (P10636 561-689 P618L limits assumed): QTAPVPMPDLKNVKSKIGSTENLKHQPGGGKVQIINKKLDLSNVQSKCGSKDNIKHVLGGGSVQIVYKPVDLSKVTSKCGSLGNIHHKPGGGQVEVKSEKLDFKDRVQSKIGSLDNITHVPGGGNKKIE
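ThT emission at 510 nm, taken 1 hr after adding 30 uM dye, quantifies aggregates formed when 20 uM heparin acts on human tau K18 P301L for 6 hr at 37 C.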
Tau fluor cs – counter-screen for tau fibril formation inhibitors; tau K18 P301L Alexa594 fluorescence, heparin fibrillization; AID 1463; Potency, µM (highest dose often 57.7 µM), without a hit: at the highest dose activity change, negative = decrease; hit rate 0.93% among 280,000; also: nearly all actives have a fitted effect of over 55% in size
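Human tau K18 P301L (15 uM unlabeled, 0.24 uM Alexa 594-labeled) in 100 mM sodium acetate pH 7 with 20 uM heparin, 6 hr at 37 C. ThT 30 uM added, 1 hr ambient; Alexa 594 FP and total fluorescence read at 555/632 nm.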
TRb SRC2 PPI – TRbeta-SRC2 interaction inhibition; hit rate 0.065% among 280,000; AID 1469; P10828; TRbeta-SRC2 peptide binding, fluorescence polarization; receptor liganded with 1 µM T3; Potency, µM (titrated, usually from 106 µM), inactives show top-dose activity change, negative = inhibition, most hits filed as inhibitors;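 also: plate controls were bound peptide for no effect and peptide without receptor for full effect; nearly all actives have a fitted effect of over 50% in size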
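Fluorescence polarization of 20 nM Texas Red SRC2 peptide with 0.6 uM human TRb ligand-binding domain, in Tris buffer with 1uM T3 and 5% DMSO. Incubated 5 hr ambient; normalized to unbound and bound controls.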
Tau FP inhib – tau fibrillization inhibition (FP); P10636; K18 P301L tau heparin fibrillization, Alexa594 FP, 6 h; Potency, µM (doses to about 57.7 µM), for the others: top-dose activity, negative = inhibition, most hits filed as inhibitors; hit rate 0.39% among 280,000; also: nearly all actives have a fitted effect of over 55% in size
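Human tau K18 […] P301L fragment, 15 uM unlabeled plus 0.24 uM Alexa 594-labeled tau (final), with compound and 20 uM heparin in 100 mM sodium acetate pH 7; 6 hr at 37 C, then Alexa 594 FP read.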
* = called active by the depositor; ? = inconclusive; . = no result shown; [ ] = remark or other dose. Compounds with a hit are over-represented: about 3.1% of the library has one in this group of screens. Unless noted, calls follow the shape of the dose curve; as a rule, active = well fitted curve in the direction sought with a large enough effect; inconclusive = small, poorly fitted or top-dose-only effect, or another doubt; inactive = no such curve, though single readings can be large; an effect the other way counts as inactive or inconclusive. Unless noted, % is scaled to controls: 0 for no effect and ±100 for the full control effect; potency is read from the fitted curve at half-maximal effect.

SMILES	TR SRC2 fluor cs	Tau ThT inhib	Tau fluor cs	TRb SRC2 PPI	Tau FP inhib
CCN1CCc2c(sc(N)c2C#N)C1	5.6%	?	-8.9%	0.4%	-8.9%
Nc1nc(-c2ccccc2)c(N=Nc2ccccc2Cl)s1	-1.4%	5.01µM*	4.47µM*[quencher]	-0.5%	?
Cc1ccc(Nc2nc(-c3cccs3)cs2)nc1	-6.4%	15.8µM*	22.4µM*[quencher]	-1.3%	-8.8%
N#Cc1cc2ccccc2nc1SCc1ccccn1	0.3%	15.8µM*	-27.5%	-7.0%	-7.2%
COc1cc(C(=O)O)ccc1O	-2.3%	-5.5%	-5.2%	-2.3%	-4.6%
CC(=C\c1ccccc1)/C=C1/SC(=S)N(C(C(=O)O)C(C)C)C1=O (stereo unspecified)	-0.9%	25.1µM*	-12.8%	-13.5%	-10.0%
CC1CCc2c(cc(-c3ccccc3)n2-c2ccc(C(=O)NC(C)C)cc2)C1 (stereo unspecified)	1.7%	?	?	-5.0%	11.2µM*
Cc1cccc(NC(=O)Cn2c(=O)n(Cc3ccc(C(=O)NCc4ccc5c(c4)OCO5)cc3)c(=O)c3ccccc32)c1	-67.3%	4.4%	-15.3%	0.0%	?
COc1ccc(OC)c(NC(=O)c2c(NCc3ccc(N(C)C)cc3)sc3c2CCCC3)c1	3.2%	?	?	-5.4%	3.9%
O=C(/C=C/c1cn(CC(O)CN2CCOCC2)c2ccccc12)c1cccs1 (stereo unspecified)	-5.0%	14.1µM*	?	5.3%	5.7%
CCC1CN(C(=O)N2CCC(C(=O)NCc3ccco3)CC2)c2ccccc2O1 (stereo unspecified)	4.3%	16.5%	3.55µM*[quencher]	2.0%	?
O=C(Cn1c(=O)n(Cc2nc(-c3ccccc3)no2)c(=O)c2cc3c(cc21)OCO3)Nc1cccc(C(F)(F)F)c1	-1.6%	?	-9.4%	-4.4%	10µM*
CCOC(=O)c1cn(CC)c2ccc(S(=O)(=O)N3CC(C)CC(C)C3)cc2c1=O (stereo unspecified)	44.7µM*[fluorescent]	?	-22.2%	?	-12.1%
CCCCCCCCCCCCCCCCN(C)C	-2.7%[201 µM]	.	.	-0.2%[201 µM]	.
COc1cc(NS(=O)(=O)c2ccc(Nc3nc(-c4cccc([N+](=O)[O-])c4)cs3)cc2)nc(OC)n1	-8.0%	17.8µM*	?	3.0%	?
Cc1ccc(C2CC(=O)Oc3ccc(O)cc32)cc1 (stereo unspecified)	-0.8%[201 µM]	-13.5%[126 µM]	-15.3%[126 µM]	-6.5%[201 µM]	3.7%[126 µM]
O=C(NC1CC(=O)N(c2cccc(F)c2)C1)C1CCCC1 (stereo unspecified)	-0.2%	-6.6%	-6.6%	-7.3%	-10.5%
Cc1cc(O)ccc1Nc1nc(-c2cccs2)cs1	2.8%	14.1µM*	25.1µM*[quencher]	-5.4%	4.4%
COc1ccc(Nc2nc(-c3cccs3)nc3ccccc23)cc1	-4.2%	?	10µM*[quencher]	9.4%	15.0%
Cc1cc(C)cc(NC(=O)C2CCCN2S(=O)(=O)c2ccc3nc(-c4ccccc4)[nH]c3c2)c1 (stereo unspecified)	-2.2%	10.5%	14.1µM*[quencher]	-2.4%	?
Cc1nc(C)c(C(=O)Nc2ncc([N+](=O)[O-])s2)o1	-10.1%	25.1µM*	-23.3%	2.0%	?
CCc1cccc(N2C(=O)CS(=O)(=O)C23C(=O)N(Cc2ccccc2)c2ccc(C)cc23)c1 (stereo unspecified)	0.7%	-0.8%	-11.2%	0.0%	-10.2%
Oc1csc(Cc2nc(-c3ccc(-c4ccccc4)cc3)cs2)n1	-4.3%	?	-28.8%	0.8%	4.6%
COc1ccc(CCNC(=O)c2cnc3sc(N4CCCC4)nn3c2=O)cc1OC	0.5%	7.4%	12.1%	0.1%	5.9%
C=CCSC1=N/C(=C\C=C\c2ccco2)C(=O)S1	?	12.6µM*	?	-3.7%	?
Cc1ccc([N+](=O)[O-])cc1NC(=S)NC(=O)C(C)(C)C	0.5%	-2.2%	-4.1%	12.9%	-0.8%
O=C(Nc1ccc2ccccc2c1)C(=O)C1C(=O)Nc2ccccc21 (stereo unspecified)	-2.2%	3.98µM*	-24.8%	-6.2%	3.0%
